The source made the active and inactive calls.

A short description of assay [1]: E. coli DRC41 culture turbidity changes, primary screen, E. coli filamentation inducer project, strain DRC41, OD650, 48 h (AID 1152).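 Also: E. coli MC1000 strain DRC41 lacking acrAB efflux pump and sulA.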 Conditions: E. coli DRC41 (acrAB sulA), higher = more signal, called active from +8 up or from −8 down.
A short description of assay [2]: small-molecule binders of probe aLefty1, primary screen, biochemical, small-molecule microarray, 635/667 nm fluorescence (AID 1153).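 Also: score merges spot fluorescence with signal-to-noise ratio from the scanned slide images.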 Conditions: higher = more signal.
Assay [3] can be described thus: PSAC antagonists in infected red cells, primary screen, cell-based, P. falciparum Indochina, OD700, 1 h (AID 1154). Conditions: P. falciparum Indochina infected RBC osmotic lysis, higher = more signal, called active from +8 up or from −8 down.
Assay [4] is described as follows: PSAC antagonists in infected red cells, primary screen, cell-based, P. falciparum Indochina, OD700, 2 h (AID 1155).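 Also: lysis reports solute entry through the parasite surface anion channel PSAC; channel blockers reduce lysis of infected cells.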 Conditions: P. falciparum Indochina infected erythrocytes, osmotic lysis OD700; higher = more signal, called active from +8 up or from −8 down.
Assay [5] is described as follows: osmotic lysis modulators in infected erythrocytes, primary screen, PSAC antagonist project, cell-based, P. falciparum Indochina, OD700, 3 h (AID 1156). Conditions: higher = more signal, called active from +8 up or from −8 down.
The nature of assay [6]: PSAC antagonists in infected red cells, primary screen, cell-based, P. falciparum Indochina, OD700, 18 h (AID 1157). Conditions: P. falciparum Indochina infected erythrocytes, osmotic lysis OD700, 18 h; higher = more signal, called active from +8 up or from −8 down.
Assay [7] is described as follows: modulators of S6 phosphorylation in cells, primary screen, cell-based, A549, cytoblot, luminescence, serum-stimulated (AID 1158).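 Also: serum-stimulated A549 lung adenocarcinoma cells; signal is phosphorylated S6 detected by cytoblot immunostaining with HRP secondary.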 Conditions: A549 phospho-S6 cytoblot, 5 h, higher = more signal.
For assay [8], the target named is NADPH oxidase 2 (Homo sapiens) (UniProt P04839). The experiment in a line: NOX2-dependent H2O2 signal modulators, primary screen, NOX inhibitor project, cell-based, HEK293-NOX2, PMA-stimulated, Amplex Red fluorescence (AID 1159). Also: test concentration not given here. Conditions: 45 min, higher = more signal, called active from +8 up or from −8 down.
Sequence of NADPH oxidase 2 (Homo sapiens) (P04839 whole entry, looked up): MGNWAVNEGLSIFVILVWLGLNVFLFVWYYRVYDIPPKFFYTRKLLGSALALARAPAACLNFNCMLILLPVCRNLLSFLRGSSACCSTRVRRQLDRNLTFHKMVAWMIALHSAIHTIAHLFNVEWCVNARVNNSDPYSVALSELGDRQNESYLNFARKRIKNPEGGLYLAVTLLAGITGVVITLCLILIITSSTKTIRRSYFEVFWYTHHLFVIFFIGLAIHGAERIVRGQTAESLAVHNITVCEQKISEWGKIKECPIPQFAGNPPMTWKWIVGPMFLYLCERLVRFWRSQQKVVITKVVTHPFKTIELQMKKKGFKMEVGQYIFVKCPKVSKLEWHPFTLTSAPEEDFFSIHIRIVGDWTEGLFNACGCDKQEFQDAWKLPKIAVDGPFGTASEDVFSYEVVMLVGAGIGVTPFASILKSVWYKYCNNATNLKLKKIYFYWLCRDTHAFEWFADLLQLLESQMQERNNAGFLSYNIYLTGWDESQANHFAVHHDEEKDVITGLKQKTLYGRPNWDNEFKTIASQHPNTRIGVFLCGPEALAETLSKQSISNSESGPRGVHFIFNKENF
Assay [9] addresses NADPH oxidase 4 (Homo sapiens) (UniProt Q9NPH5). The experiment in a line: NOX4-dependent H2O2 signal modulators, primary screen, NOX inhibitor project, cell-based, HEK293-NOX4, tetracycline-induced, Amplex Red fluorescence (AID 1160). Conditions: 45 min, higher = more signal, called active from +8 up or from −8 down.
Assay [10] has as its target NADPH oxidase 5 (Homo sapiens) (UniProt Q96PH1). As to the kind of experiment: NOX5-dependent H2O2 signal modulators, primary screen, NOX inhibitor project, cell-based, HEK293-NOX5, Amplex Red fluorescence (AID 1161). Conditions: HEK293-NOX5, ionomycin, 45 min, higher = more signal.
Assay [11] is described as follows: A549 cell viability effects, profiling panel, calcein-AM fluorescence, 48 h, basal (AID 1162). Also: test concentration not given here. Conditions: higher = more signal.
Assay [12] is described as follows: adipocyte viability effects, profiling panel, cell-based, 3T3-L1 adipocytes, calcein-AM fluorescence, 48 h, basal (AID 1163). Also: test concentration not given here. Conditions: 3T3-L1 adipocytes viability, higher = more signal.
Assay [13] can be described thus: HepG2 cell viability effects, profiling panel, calcein-AM fluorescence, 48 h, basal (AID 1164). Also: test concentration not given here. Conditions: higher = more signal.
The nature of assay [14]: MM1S cell viability effects, profiling panel, calcein-AM fluorescence, 48 h, basal (AID 1165).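 Also: viability of MM1S multiple myeloma cells under basal unstimulated conditions; test concentration not given here.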 Conditions: higher = more signal.
Assay [15] in a line: basal RPMI8226 viability, no added stimulus, profiling panel, cell-based, calcein-AM fluorescence, 48 h, PK04 Diversity Set (AID 1166).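 Also: cells grown under basal conditions without added stimulus; test concentration not given here.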 Conditions: RPMI8226 myeloma viability, higher = more signal.
Assay [16] can be described thus: basal HepG2 mitochondrial membrane potential changes, profiling panel, cell-based, JC-1 fluorescence, 24 h, 100 nL compound (AID 1167). Also: test concentration not given here. Conditions: higher = more signal.
Assay [17] in a line: basal 3T3-L1 adipocyte mitochondrial potential changes, profiling panel, cell-based, JC-1 fluorescence, 3T3-L1 adipocytes, 24 h, 100 nL compound (AID 1168). Also: test concentration not given here. Conditions: JC-1 mitochondrial fluorescence, higher = more signal, called active from +8 up or from −8 down.
A short description of assay [18]: basal RPMI8226 mitochondrial membrane potential changes, profiling panel, cell-based, JC-1 fluorescence, 24 h, 100 nL compound (AID 1169). Also: test concentration not given here. Conditions: RPMI8226 myeloma, JC-1 mitochondrial potential fluorescence, higher = more signal.
Assay [19] is described as follows: basal MM1S mitochondrial membrane potential changes, profiling panel, cell-based, JC-1 fluorescence, 24 h, 100 nL compound (AID 1170). Also: test concentration not given here. Conditions: higher = more signal.
The nature of assay [20]: A549 lung cancer cell viability effects, profiling panel, resazurin fluorescence, 24 h, PK04 Diversity Set (AID 1171). Also: test concentration not given here. Conditions: higher = more signal, called active from +8 up or from −8 down. (Alamar Blue is a resazurin reagent that responds to reducing activity.)

Sequence of NADPH oxidase 4 (Homo sapiens) (Q9NPH5 whole entry, looked up): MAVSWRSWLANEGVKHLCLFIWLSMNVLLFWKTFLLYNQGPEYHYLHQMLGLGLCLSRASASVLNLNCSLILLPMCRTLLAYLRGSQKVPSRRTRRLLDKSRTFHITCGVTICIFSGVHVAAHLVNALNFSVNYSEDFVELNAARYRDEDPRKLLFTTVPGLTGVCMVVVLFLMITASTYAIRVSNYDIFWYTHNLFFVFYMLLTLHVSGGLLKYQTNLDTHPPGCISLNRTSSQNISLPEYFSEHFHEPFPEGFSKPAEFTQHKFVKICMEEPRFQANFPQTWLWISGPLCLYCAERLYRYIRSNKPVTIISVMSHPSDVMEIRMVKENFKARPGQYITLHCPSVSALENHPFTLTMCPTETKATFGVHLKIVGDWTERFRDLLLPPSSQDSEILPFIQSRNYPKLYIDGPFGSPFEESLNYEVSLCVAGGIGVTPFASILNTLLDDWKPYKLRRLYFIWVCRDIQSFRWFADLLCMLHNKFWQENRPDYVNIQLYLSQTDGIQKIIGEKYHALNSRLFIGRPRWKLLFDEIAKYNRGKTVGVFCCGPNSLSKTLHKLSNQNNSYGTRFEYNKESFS
Sequence of NADPH oxidase 5 (Homo sapiens) (Q96PH1 whole entry, looked up): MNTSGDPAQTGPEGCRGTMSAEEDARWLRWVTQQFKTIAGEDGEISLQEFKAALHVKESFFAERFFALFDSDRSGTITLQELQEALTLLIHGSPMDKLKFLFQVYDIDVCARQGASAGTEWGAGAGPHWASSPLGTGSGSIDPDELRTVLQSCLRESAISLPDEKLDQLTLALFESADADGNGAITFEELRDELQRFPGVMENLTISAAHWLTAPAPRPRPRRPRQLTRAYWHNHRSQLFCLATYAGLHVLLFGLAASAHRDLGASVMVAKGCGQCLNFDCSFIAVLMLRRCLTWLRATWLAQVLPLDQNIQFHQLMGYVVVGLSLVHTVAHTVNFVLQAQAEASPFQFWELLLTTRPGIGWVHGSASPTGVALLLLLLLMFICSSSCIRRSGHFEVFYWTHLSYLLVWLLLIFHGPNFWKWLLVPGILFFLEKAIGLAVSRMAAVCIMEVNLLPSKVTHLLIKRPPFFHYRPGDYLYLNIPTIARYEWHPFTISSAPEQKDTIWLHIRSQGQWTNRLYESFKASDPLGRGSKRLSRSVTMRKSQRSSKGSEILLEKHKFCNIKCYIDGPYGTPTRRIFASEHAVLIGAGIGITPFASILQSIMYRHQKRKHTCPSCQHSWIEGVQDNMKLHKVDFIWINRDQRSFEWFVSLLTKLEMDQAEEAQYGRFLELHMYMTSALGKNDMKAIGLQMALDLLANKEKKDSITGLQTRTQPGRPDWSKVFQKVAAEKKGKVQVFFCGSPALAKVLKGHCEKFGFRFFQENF

Take `CCOC(=O)C[C@H]1[C@H](OC(=O)c2ccc(-c3ccccc3)cc2)[C@@H](NC(=O)c2ccc(-c3ccccc3)cc2)c2cc(OCCCO)ccc2N1C(=O)Cc1ccc(OC)cc1`: the z-score in assay [1] is -0.783 (inactive); in [3], 11.4 (active); in [4] it was 0.618 (inactive); in assay [5], -0.397 (inactive); in [6], 0.602 (inactive); in assay [7], 0.491. For the same compound, the z-score in assay [8] was -1.3 (inactive); in assay [9], 0.622 (inactive); in [10] it was -0.0798; in assay [11] it was -0.457; in assay [12], 0.485; in assay [13], -0.0494. Moreover, the z-score is -0.781 in assay [14]; 0.0196 in assay [15]; 1.15 in assay [16]; 0.458 (inactive) in [17]; -0.00497 in assay [18]; 0.413 in [19]. In [20], the z-score was 0.0992 (inactive). Further, the composite z-score in assay [2] is -0.0061.
Consider `COC(=O)[C@]1(Cc2ccccc2N=[N+]=[N-])N=C(c2ccc(OCCCO)cc2)O[C@@H]1c1ccccc1N=[N+]=[N-]`, for which the z-score in assay [1] is -1.19 (inactive); in assay [3] it was 29.5 (active); in assay [4], 27.4 (active); in assay [5], -0.495 (inactive); in assay [6] it was 6.35 (inactive); in assay [7], 0.0559. For the same compound, the z-score in assay [8] is -0.877 (inactive); in assay [9], 0.755 (inactive); in [10], 0.677; in [11], -3.83; in assay [12] it was -0.504; in assay [13], -5.54. In addition, the z-score was -3.59 in assay [14]; -3.94 in assay [15]; -2.39 in [16]; -0.708 (inactive) in [17]; -1.2 in [18]; -2.8 in [19]. The z-score in [20] was -2.87 (inactive). In [2], this compound showed a composite z-score of -0.236.
For the compound `N[C@@H](Cc1ccccc1)Cn1cc(-c2ccccc2)nn1`, the z-score in assay [1] is -2.54 (inactive); in assay [3], 5.12 (inactive); in assay [4] it was 0.745 (inactive); in assay [5] it was 0.0287 (inactive); in assay [6], 0.53 (inactive); in assay [7], -0.209. Besides, the z-score is 0.659 (inactive) in assay [8]; 0.45 (inactive) in assay [9]; 0.448 in [10]; -0.192 in assay [11]; -0.711 in [12]; -0.0622 in [13]. For the same compound, the z-score was -1.57 in assay [14]; -0.0672 in [15]; 1.18 in [16]; 0.399 (inactive) in [17]; -0.515 in assay [18]; 0.137 in assay [19]. Besides, the z-score in assay [20] is 0.837 (inactive). In assay [2], this compound showed a composite z-score of 0.271.
Consider `COc1ccc(C(O)C2C=CC3C(=O)NC(=O)C3N2Nc2ccccn2)cc1OCc1ccccc1` (stereo not given), for which the z-score was -0.325 (inactive) in assay [1]; 1.68 (inactive) in [3]; 0.396 (inactive) in assay [4]; 0.479 (inactive) in [5]; 1.04 (inactive) in assay [6]; -0.432 in assay [7]. In addition, the z-score was -1.49 (inactive) in [8]; -3.05 (inactive) in assay [9]; -2.03 in assay [10]; -1.11 in assay [11]; 0.119 in [12]; 0.222 in assay [13]. Further, the z-score in assay [14] is -0.042; in assay [15] it was -1.22; in assay [16], -1; in [17] it was -0.479 (inactive); in [18] it was -0.879; in assay [19] it was 0.607. For the same compound, the z-score in assay [20] was -0.404 (inactive). For the same compound, the composite z-score in [2] is -0.106.
As for `C[C@]1(C(=O)NCc2ccccc2)c2ccccc2C(=O)N(Cc2ccc(OC(F)(F)F)cc2)[C@H]1c1ccc(CO)cc1`, the z-score is 1.17 (inactive) in assay [1]; 3.54 (inactive) in assay [3]; -0.18 (inactive) in assay [4]; -0.495 (inactive) in [5]; -0.779 (inactive) in [6]; 0.843 in [7]. The z-score in assay [8] was -0.944 (inactive); in [9] it was -1.33 (inactive); in assay [10] it was -0.499; in assay [11] it was 1.84; in [12], 1.12; in [13] it was 1. In addition, the z-score in assay [14] is 0.318; in assay [15] it was 0.346; in assay [16] it was 3.56; in assay [17], 0.777 (inactive); in assay [18] it was -0.584; in [19] it was -0.0466. Further, the z-score in [20] was 1.46 (inactive). The composite z-score in assay [2] was -0.142.
As to `CC(=O)NCCCC[C@@H]1NC(=O)[C@@H]2C[C@H](C(=O)NCCCCCCNC(=O)CS)[C@H](c3ccc(O)cc3)N2C1=O`, the z-score is -0.644 (inactive) in assay [1]; 3.73 (inactive) in [3]; 0.2 (inactive) in [4]; -1.8 (inactive) in assay [5]; 0.0805 (inactive) in [6]; -0.0593 in assay [7]. In addition, the z-score in [8] was 0.897 (inactive); in assay [9], -0.173 (inactive); in [10], -0.697; in assay [11] it was -0.503; in [12], -0.683; in [13] it was 0.366. Moreover, the z-score is 0.0337 in assay [14]; -0.66 in [15]; -0.638 in assay [16]; -0.744 (inactive) in assay [17]; -0.0931 in [18]; -0.795 in [19]. Besides, in assay [20], the z-score is -0.363 (inactive). The same compound displayed a composite z-score in assay [2] of 0.0494.
Regarding `COc1ccc(CCNC(=O)[C@@]2(c3ccc([N+](=O)[O-])cc3)CC(=O)N(CC34CC5CC(CC(C5)C3)C4)[C@@H]2c2ccc(CO)cc2)cc1`, the z-score in assay [1] was 0.0305 (inactive); in [3], 4.6 (inactive); in assay [4], 0.522 (inactive); in assay [5], 3.14 (inactive); in assay [6] it was -0.24 (inactive); in assay [7] it was 2. Further, the z-score is -0.956 (inactive) in [8]; -4.54 (inactive) in assay [9]; -3.97 in assay [10]; -2.36 in assay [11]; 0.369 in assay [12]; -1.88 in [13]. Besides, the z-score in assay [14] is -2.98; in assay [15], -4.23; in assay [16], 1.23; in assay [17], -0.626 (inactive); in assay [18], -0.857; in assay [19], -0.452. The z-score in assay [20] was -2.29 (inactive). In assay [2], this compound came in with a composite z-score of 0.155.
As to `COC(=O)c1ccc(C(O)C2C=CC3C(=O)N(C)C(=O)C3N2NC(=O)OC(C)(C)C)o1` (stereo not given), the z-score in assay [1] was -1.31 (inactive); in [3] it was 0.146 (inactive); in assay [4], 0.52 (inactive); in assay [5], -0.46 (inactive); in [6], 0.533 (inactive); in assay [7] it was -0.785. For the same compound, the z-score in assay [8] was -0.786 (inactive); in [9], -0.929 (inactive); in assay [10], 0.396; in assay [11], 0.441; in assay [12] it was -0.425; in assay [13], 0.0285. For the same compound, the z-score in [14] is -0.978; in [15] it was -0.342; in [16], -1.28; in [17] it was -0.429 (inactive); in [18], -0.535; in [19], 0.395. The z-score in assay [20] is 0.347 (inactive). In addition, the composite z-score in assay [2] was found to be 0.0622.
Take `C=CCNC(=O)[C@@H]1[C@H]2C(=O)O[C@H](c3ccccc3)[C@H](c3ccccc3)N2[C@H](c2ccccc2OCCO)[C@@]12C(=O)Nc1ccc(C#CC3=CCCCC3)cc12`: the z-score is 1.51 (inactive) in [1]; 1.78 (inactive) in [3]; -0.144 (inactive) in assay [4]; -0.458 (inactive) in assay [5]; 0.0442 (inactive) in assay [6]; 2.36 in assay [7]. Moreover, the z-score is 0.646 (inactive) in [8]; -1.35 (inactive) in [9]; -4.4 in assay [10]; -1.77 in [11]; 1.98 in assay [12]; -2.85 in [13]. In addition, the z-score was -3.09 in assay [14]; -3.42 in assay [15]; -1.79 in [16]; 2.32 (inactive) in assay [17]; -0.853 in assay [18]; -1.17 in [19]. For the same compound, the z-score in assay [20] is -1.49 (inactive). Besides, the composite z-score in assay [2] was 0.454.

These data come from PubChem BioAssay.
